# Experimental data published in publication PMC3218832.
# What was measured:
# Assay in all cases: protein binding microarray; high values mean tight binding
# Details in all cases: dsDNA, one strand shown
# RELARELA (p65 homodimer) = RELARELA (p65 homodimer) (Homo sapiens, UniProt Q04206 1-307)
# p50p50 homodimer = p50p50 homodimer (Homo sapiens, UniProt P19838 7-356)
# p52p52 homodimer = target: T1, p52p52 homodimer (Homo sapiens, UniProt Q00653 4-332)
# T1 sequence: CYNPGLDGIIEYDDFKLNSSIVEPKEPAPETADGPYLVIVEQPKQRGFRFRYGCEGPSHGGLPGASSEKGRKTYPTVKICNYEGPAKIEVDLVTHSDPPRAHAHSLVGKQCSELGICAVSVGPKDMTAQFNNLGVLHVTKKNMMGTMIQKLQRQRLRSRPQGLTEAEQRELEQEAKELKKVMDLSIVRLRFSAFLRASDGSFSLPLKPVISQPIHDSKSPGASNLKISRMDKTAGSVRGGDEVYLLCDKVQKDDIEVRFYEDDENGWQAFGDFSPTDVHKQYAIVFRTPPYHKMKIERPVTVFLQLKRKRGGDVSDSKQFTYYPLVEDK
# [1] = target: RELA (p65) subunit of heterodimer;p50 subunit (Homo sapiens;Homo sapiens, UniProt Q04206;P19838 1-307;7-356)
# Chain of RELA (p65) subunit of heterodimer;p50 subunit (Q04206 1-307, chain 1 of 2): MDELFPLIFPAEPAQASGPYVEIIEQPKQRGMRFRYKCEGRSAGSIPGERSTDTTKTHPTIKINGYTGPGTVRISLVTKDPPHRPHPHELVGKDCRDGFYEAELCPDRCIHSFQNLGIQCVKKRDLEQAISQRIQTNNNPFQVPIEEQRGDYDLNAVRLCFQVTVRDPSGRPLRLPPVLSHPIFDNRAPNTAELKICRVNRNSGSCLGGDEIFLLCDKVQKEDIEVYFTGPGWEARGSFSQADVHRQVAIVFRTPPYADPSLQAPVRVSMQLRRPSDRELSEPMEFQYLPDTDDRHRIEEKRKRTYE
# Chain of RELA (p65) subunit of heterodimer;p50 subunit (P19838 7-356, chain 2 of 2): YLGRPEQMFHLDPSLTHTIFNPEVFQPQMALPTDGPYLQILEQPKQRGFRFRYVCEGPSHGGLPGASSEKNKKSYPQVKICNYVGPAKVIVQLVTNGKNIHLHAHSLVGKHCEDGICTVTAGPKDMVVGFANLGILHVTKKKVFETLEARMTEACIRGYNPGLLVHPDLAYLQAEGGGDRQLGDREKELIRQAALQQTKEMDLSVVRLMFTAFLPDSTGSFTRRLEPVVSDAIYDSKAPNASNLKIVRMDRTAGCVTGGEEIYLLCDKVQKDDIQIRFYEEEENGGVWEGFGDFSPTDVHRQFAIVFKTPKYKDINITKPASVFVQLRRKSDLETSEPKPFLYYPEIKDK
# [2] = target: RELA (p65) subunit of heterodimer;p52 subunit (Homo sapiens;Homo sapiens, UniProt Q04206;Q00653 1-307;4-332)
# RELB subunit;p50 subunit = RELB subunit;p50 subunit (Homo sapiens;Homo sapiens, UniProt Q01201;P19838 120-401;7-356)
# RELB subunit;p52 subunit = target: T2, RELB subunit;p52 subunit (Homo sapiens;Homo sapiens, UniProt Q01201;Q00653 120-401;4-332)
# T2 sequence 1: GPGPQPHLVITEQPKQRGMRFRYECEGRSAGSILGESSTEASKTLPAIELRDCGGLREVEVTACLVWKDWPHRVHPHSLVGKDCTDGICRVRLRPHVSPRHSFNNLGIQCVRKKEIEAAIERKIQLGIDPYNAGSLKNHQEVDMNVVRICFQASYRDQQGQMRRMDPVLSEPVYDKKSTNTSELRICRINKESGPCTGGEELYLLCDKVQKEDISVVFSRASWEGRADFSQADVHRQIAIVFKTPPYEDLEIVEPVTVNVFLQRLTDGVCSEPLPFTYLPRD
# T2 sequence 2: T1 sequence
# [3] = target: C-Rel subunit;p50 subunit (Homo sapiens;Homo sapiens, UniProt Q04864;P19838 1-285;7-356)
# [4] = target: T3, C-Rel subunit;p52 subunit (Homo sapiens;Homo sapiens, UniProt Q04864;Q00653 1-285;4-332)
# T3 sequence 1: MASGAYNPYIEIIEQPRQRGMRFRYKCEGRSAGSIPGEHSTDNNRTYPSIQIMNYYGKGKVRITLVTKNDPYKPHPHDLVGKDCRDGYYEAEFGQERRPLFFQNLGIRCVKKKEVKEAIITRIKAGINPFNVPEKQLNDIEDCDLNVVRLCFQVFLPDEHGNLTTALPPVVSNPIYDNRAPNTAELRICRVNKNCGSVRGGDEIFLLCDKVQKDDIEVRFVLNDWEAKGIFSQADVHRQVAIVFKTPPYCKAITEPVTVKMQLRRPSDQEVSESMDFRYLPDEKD
# T3 sequence 2: T1 sequence
# Chain of p50p50 homodimer (P19838 7-356): as the sequence (P19838 7-356, chain 2 of 2) above
# Chain of RELARELA (p65 homodimer) (Q04206 1-307): as the sequence (Q04206 1-307, chain 1 of 2) above
Sequence,binding signal (RELARELA (p65 homodimer)) [z-score],binding signal (p50p50 homodimer) [z-score],binding signal (p52p52 homodimer) [z-score],binding signal [1] [z-score],binding signal [2] [z-score],binding signal (RELB subunit;p50 subunit) [z-score],binding signal (RELB subunit;p52 subunit) [z-score],binding signal [3] [z-score],binding signal [4] [z-score]
AAGGGACCCCC,-0.529,0.964,0.927,0.806,0.93,0.75,0.929,0.681,0.75
CGGAAAACCCC,3.69,1.19,2.57,2.32,2.28,1.23,2.18,2.07,3.23
CGAGACGCCCC,-0.513,0.148,-0.0437,0.0369,-0.155,0.237,0.231,0.27,-0.0784
CGAGTGCTCCT,-0.962,-2.12,-0.788,-1.11,-1.03,-1.37,-0.983,-1.63,-0.978
AAAGGGTTCCT,-0.817,-1.23,-0.468,-0.866,-0.749,-1.03,-0.714,-0.957,-0.558
GAGAGTATCCC,-0.187,-0.91,-0.43,-0.602,-0.673,-0.546,-0.687,-0.656,-0.641
CAATTCCTCCT,0.0653,-1.06,-0.655,-0.688,-0.609,-0.871,-0.932,-0.776,-0.597
AGAGGGACCCT,-0.966,-0.326,0.216,-0.688,-0.129,-0.226,-0.0964,-0.803,-0.355
CAGAAGGCCCC,-0.908,-0.224,-0.259,-0.114,-0.223,-0.248,-0.262,-0.241,-0.183
GAATAGGTCCT,-0.471,-1.25,-0.387,-1.08,-0.8,-0.766,-0.501,-1.35,-0.527
GGAGAAGTCCT,0.391,-0.831,-0.506,-0.525,-0.585,-0.798,-0.864,-0.433,-0.307
GGATACCCCCC,0.633,1.23,1.22,1.77,1.48,1.06,1.52,1.14,1.54
GAGGGCATCCC,0.359,-0.785,-0.256,-0.318,-0.398,-0.647,-0.505,-0.179,-0.277
AGATGTTCCCT,0.238,0.414,0.229,0.235,-0.0295,0.0779,-0.091,0.0801,-0.204
CGATTAATCCC,0.0967,-0.315,-0.0861,-0.0553,-0.137,0.0473,-0.161,-0.0218,-0.299
AGAAGGGTCCC,-0.591,-0.215,0.0384,-0.173,-0.123,-0.00663,-0.0866,-0.405,-0.315
AGAAGCTCCCT,-0.425,0.158,-0.322,-0.103,-0.284,-0.0298,-0.239,-0.54,-0.52
CGGGTATTCCT,1.71,0.73,1.4,0.593,1.06,0.353,0.712,0.468,1.22
CAGTGGGTCCT,-0.388,-1.79,-0.509,-1.1,-0.79,-0.698,-0.708,-1.36,-1.08
AGGTTTTCCCC,3.11,1.14,3.16,2.17,2.48,2.01,2.3,1.8,2.63
AGAGTATTCCC,1.05,0.224,0.305,0.534,0.292,0.0188,0.0238,0.73,0.396
CAGTAGGTCCC,0.28,-0.303,-0.0746,-0.34,-0.347,0.0687,-0.117,-0.43,-0.438
GAGTTATCCCT,-0.151,0.156,0.345,-0.075,0.135,0.201,0.304,-0.0693,-0.00956
GGAATACTCCC,0.714,0.226,-0.025,0.507,0.124,0.0318,-0.125,0.28,0.199
AGAAACGTCCT,-0.192,-1.17,-0.534,-0.997,-0.794,-0.947,-0.798,-1.13,-0.812
AAATTTCCCCC,2.97,1.66,2.84,2.63,2.41,2.88,2.69,2.02,2.57
GAATGGATCCC,-0.423,-0.946,-0.505,-0.796,-0.763,-0.777,-0.774,-1.02,-0.839
GAAGATTTCCT,0.421,-0.715,-0.513,-0.241,-0.568,-0.764,-0.77,-0.169,-0.383
GGGGTCTCCCT,0.447,0.727,1.4,1.01,1.15,0.85,1.05,0.709,1.16
AGAGAGGCCCC,-0.813,-0.259,-0.348,-0.461,-0.565,-0.342,-0.35,-0.436,-0.513
